The record followed here is the supplement of paper PMC9588786.

Values joined by “and” are separate entries in the source; they are usually repeats but may differ in a detail not shown here. Identical values can stand only once. ± gives the standard deviation of the averaged measurements.
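Note: viability read as CCK-8 absorbance at 450 nm in cells co-exposed to the GPX4 inhibitor RSL3, relative to a 0.01% DMSO vehicle control.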

The subject of this assay is HT-1080. Nature of the assay: relative cell viability with RSL3 co-treatment (fraction of control); higher = stronger protection from RSL3-induced ferroptosis (higher viability). The note with it: 10 µM.
As to `COc1ccc(C(=O)Nc2sc3c(c2C(N)=O)CCCC3)cc1OC`, the relative cell viability was found to be 0.66 ± 0.087.

As to `Cc1ccc(NC(=O)c2cccc(C(C)(C)C#N)c2)cc1Nc1ccc2ncn(C)c(=O)c2c1`, the relative cell viability came to 0.507 ± 0.047.

With `C[C@@H]1CCN(C(=O)CC#N)C[C@@H]1N(C)c1ncnc2[nH]ccc12`, the relative cell viability was 0.75 and 0.64.

`NC(=O)c1ncn([C@@H]2O[C@H](CO)[C@@H](O)[C@H]2O)c1N` [AICAR (Acadesine)]: the relative cell viability was 1.03 ± 0.011.

As for `N#C/C(=C\c1ccc(O)c(O)c1)C(=O)NCc1ccccc1` [AG-490 (Tyrphostin B42)], the relative cell viability came out at 0.55 ± 0.12.

Take `O=C1Nc2ccc(I)cc2/C1=C/c1cc(Br)c(O)c(Br)c1`: the relative cell viability amounted to 0.573 ± 0.2.

For `CC(C)(C)c1nc(-c2cccc(NS(=O)(=O)c3c(F)cccc3F)c2F)c(-c2ccnc(N)n2)s1`, the relative cell viability turned out to be 0.577 ± 0.11.

As to `CN1CCC(COc2cnc(-c3cccc(Cn4nc(-c5cccc(C#N)c5)ccc4=O)c3)nc2)CC1`, the relative cell viability came out at 0.633 ± 0.067.

`c1cc(-c2cnn3cc(-c4ccc(OCCN5CCCCC5)cc4)cnc23)ccn1` [Dorsomorphin 2HCl]: the relative cell viability was found to be 0.463 ± 0.18.

As to `COc1ccccc1-c1cc(Nc2cccc(CS(N)(=O)=O)c2)ncn1`, the relative cell viability was 0.613 ± 0.095.

As to `Cc1ccc(-n2nc(C(C)(C)C)cc2NC(=O)Nc2ccc(OCCN3CCOCC3)c3ccccc23)cc1` [Doramapimod (BIRB 796)], the relative cell viability was found to be 0.57 ± 0.03.

Turning to `C=CC(=O)Nc1cccc(Oc2nc(Nc3ccc(N4CCN(C)CC4)cc3)ncc2Cl)c1`, the relative cell viability was 0.337 ± 0.057.

On to `C[C@@H](N)[C@H]1CC[C@H](C(=O)Nc2ccncc2)CC1`, for which the relative cell viability was 0.843 ± 0.032.

Regarding `O=C1NC(=O)/C(=C/c2cccc(C(F)(F)F)c2)S1`, the relative cell viability was determined as 0.807 ± 0.015.

As for `Nc1nc(N)c(N=O)c(OCC2CCCCC2)n1`, the relative cell viability was 0.82 ± 0.01.

On to `NC1(Cc2ccc(Cl)cc2)CCN(c2ncnc3[nH]ccc23)CC1`, for which the relative cell viability is 0.473 ± 0.25.

On to `CNS(=O)(=O)C[C@H]1CC[C@H](N(C)c2[nH]cnc3nccc2-3)CC1` [Oclacitinib], for which the relative cell viability came to 0.927 ± 0.075.

Regarding `CNC(=O)c1cc(Oc2ccc3nc(N[C@@H]4CCCC[C@H]4O)sc3c2)ccn1`, the relative cell viability was determined as 0.767 ± 0.05.

With `Cc1cc(N2CCOCC2)cc2[nH]c(-c3c(NC[C@@H](O)c4cccc(Cl)c4)cc[nH]c3=O)nc12`, the relative cell viability was determined as 0.987 ± 0.15.

As to `CCN(CC)CCCC(C)Nc1ccnc2cc(Cl)ccc12` (stereo unspecified) [Chloroquine Phosphate], the relative cell viability worked out at 0.817 ± 0.12.

`COc1cc2nccc(Oc3ccc(NC(=O)Nc4cc(C)on4)c(Cl)c3)c2cc1OC` [Tivozanib (AV-951)]: the relative cell viability came out at 0.23 ± 0.11.

As for `COc1ccc(F)c(F)c1C(=O)c1cnc(NC2CCN(S(C)(=O)=O)CC2)nc1N`, the relative cell viability was 0.577 ± 0.15.

For the compound `O=C(/C=C/c1ccc2ccccc2n1)c1ccncc1`, the relative cell viability worked out at 0.64 ± 0.075.

Turning to `O=C(Nc1c[nH]nc1-c1nc2ccc(CN3CCOCC3)cc2[nH]1)NC1CC1`, the relative cell viability came to 0.35 ± 0.14.

In the case of `O=C1NC(=O)[C@@H](c2cn3c4c(cccc24)CCC3)[C@@H]1c1c[nH]c2ccccc12` [Tivantinib (ARQ 197)], the relative cell viability stood at 0.64 ± 0.085.

For the compound `N#Cc1c(O)c2c(-c3ccc(-c4ccccc4O)cc3)csc2[nH]c1=O`, the relative cell viability worked out at 0.793 ± 0.046.
